Experimental data as given in PubChem BioAssay AID1508600 (Functional Genomics Laboratory (NCATS/FGL), 2020).
The campaign covered roughly 53,000 sequences. About 3,700 (7%) were called active. The sample as a whole holds a higher share of actives than the screen did. Unmarked numbers belong to inactive results.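 Rule for the calls: active = gene knockdowns whose robust z-score for IL-1 alpha signal is at least 2 or at most -2, so actives lie on both sides; inactive = the rest.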

Experiment: Components of the Cytosolic LPS Sensing Pathway: Gene Identification via Genome-wide siRNA Screen;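 note: robust z of the log signal after scaling to non-targeting control siRNA wells of the plate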
Conditions: RAW264.7 macrophages, IL-1a HTRF, actives lie on both sides, screened at 100 nM (by protocol), cells primed 5 h with Pam3CSK4 first
Outline: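 RAW264.7 mouse macrophages reverse-transfected with single siRNAs (100 nM final) for 48h, primed with Pam3CSK4 for 5 hours, then transfected with LipidA for 24 hour. Supernatant IL-1a read by HTRF; values normalized to negative-control median, log-transformed robust z-scores.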

Sequence	z-score
GCCAAGUACUCGUUUCCACTT against Wtap	0.826
GGAAAAAUACUCCAUAUUCTT against Enam	0.0353
CCUAUUCCAUUGACAAUGATT against Tubb2a	0.286
GGAAAAAAGAGAGGUCAGATT against Meox1	-1.02
GCCAAUGAACCGAUCUCUGTT against Ep400	-2.13 (active)
GGAUAACUAUAUUCCAGUGTT against Rhobtb3	0.885
CCCUAGAUGGCCGAAAUAUTT against Dazap1	-1.47
GGCAUUAAUAUGUCUGACUTT against Tada1	-0.0627
GGAAACCUGAUUAUCAUCATT against Olfr791	-0.337
GGUCAAAGAUGCUAUAAAATT against Olfr993	-0.843
GGCUGUCCUUUUCCUCUUATT against Yipf6	1.49
GCAGCAUCGCGUAGAAACATT against Gar1	-0.566
CCAGAGGUCUCUAUUAAGATT against Cad	-0.0939
GCUGAUCAAAUUGGCCUGUTT against Olfr984	-0.703
GGGCUACCUCAGUUUAAACTT against Spic	0.763
GGAGUAUGAAUGCUAUGUCTT against Fsd2	-3.24 (active)
GGUCCAGAUAGACAUCCUGTT against Ralb	0.169
GCUCAAAAAACCGAAAUGATT against Cd274	-1.03
GGAAGUUGGUGAGCUGGUATT against Ccl17	2.4 (active)
GGUAAAUGGUUUAACUACGTT against Tmem117	-0.68
GGCACUUUUGAUUUCAGAUTT against Nrd1	3.52 (active)
GGCGGAAAUCAAAGGAGGATT against Dnmt1	0.791

Sequence	z-score
GGUGACUAGAAAAAUGGAUTT against Cd1d1	0.528
GGACUAUCCUCACUCCCUUTT against Pigo	-0.0578
GGCAACUUGAUUGUAAACUTT against Zic2	0.795
GCCAAGAAAAUCAAGUCUCTT against Pknox2	0.892
GGAUUCUCACAAGUAAUUCTT against Ifi203	0.272
GGAGGUGUGGCAUCUGGAUTT against Gsn	1.19
GCACAGUUAGCAUUGCUCCTT against Hoxc10	-1.48
GGUCCUGGACAAAGUGUUUTT against Tubgcp5	2.48 (active)
GGUUCAAAGGUGAUGGUGUTT against Dab2	0.273
CCAGACAGAAGGGUUAGCUTT against Mrps36	-2.03 (active)
GCUGAUGAACGAAUACAACTT against Kcnk5	1.25
GGAAACAAGGAAGCAAUUATT against Psmd1	-3.01 (active)
UGCCUCAAUCAUAAGUCCCTT against Olfr730	-0.551
CCCUCGGUGCCUAAUAAAUTT against Hsd17b10	-0.0731
GCCACUCACCUGUAGUUCUTT against BC049715	0.0758
GGACAUCCUCUUACAGUGGTT against Zg16	0.333
CCAUAGGUAUGUUAAUCGATT against Polr1b	-0.426
GGUGUUCUUGAAGUUUAUATT against Zfp157	0.579
CGAAAUUUAACUUGAACAGTT against Toporsl	0.659
GCGGUAUGGCAUGGUACAUTT against LTO1	-0.855
GGCCCAACGACAUUUAUGUTT against Pop7	-1.38
GGAUGUGUGUGUCUCCUCATT against Prr9	-0.256

Sequence	z-score
GCCUGAGAAGAUAGACUGATT against Pigs	0.114
CCAUCCCAUUUAAUGGAUGTT against Olfr1257	1.09
GGAAAUAAAGUGAGUUUUGTT against Etaa1	4.95 (active)
GCCCAGAAAUAUAAUCAAATT against Bub1	2.17 (active)
GGGAGAUUCAUUUUCCCAGTT against Rnf43	0.0663
GCAUGUUUUGGUGUAUAGUTT against Arl4a	-1.81
GGCAAGAAAAACACUUUAUTT against Parp3	1.85
GGAUCACCAGACCUUUUUCTT against St7l	-1.94
GGUUGAGUUUCAGUGCAUCTT against Klhl28	-0.632
GCCACAGAAAGUGAUUGAGTT against Rbp7	-0.418
CGCUACGUCCAGUAUCACCTT against Tmem192	-0.471
CGUAAGAUCAACGAGAGAUTT against Ncaph2	-0.756
GGCAGAACACCUUCUUAGUTT against Dars2	-0.425
GGUACUUUACACUGAACAATT against Serpinb13	2.91 (active)
GCGUAACGCAGCAGCUAAGTT against Tarbp2	-3.01 (active)
GCGCAAUGAACGGUUCUACTT against Prepl	3.96 (active)
GGAAGUCCUGGACAUUCAGTT against Nfkbie	5.66 (active)
GGAUGAUGAGCUGAACUUUTT against Mgrn1	-0.897
CGUACCAGAUGAGCUAAGUTT against Zfp513	2.56 (active)
GGCUUUGUGGAUUUUGAAGTT against Cabp4	-1.2
GGACAUCGAAGUCCAACACTT against Plekhm1	-0.501
GGAUGGUGUUGUGUUUAAATT against Chst2	0.962

Sequence	z-score
GGAUAUCUUCAUAUUGGUGTT against Ces1f	4 (active)
GCUAGGGAUUUACCUCUUCTT against Gpr65	0.743
GGAAAGGAACAUAUUUGACTT against Gss	0.0774
GGCAUCAAGCACAAGAAAATT against Sys1	-1.16
GGACUUCUUCUAUUUCAUATT against Fam20a	-0.986
GUCACAGUACCCAAAAUGUTT against Olfr979	-2.42 (active)
CGAAGAGAUCAGUAAUAUGTT against Kif21a	0.31
GGAAGAAGCAGAAGAACAUTT against Rpl12	2.55 (active)
CGAGAACAGAGGUUUUUAATT against Mxi1	0.0641
GGGUGUGUUGGAUACCUAUTT against Adig	2.03 (active)
GGACAGAGUUACCUAGGCATT against Ticrr	-2.81 (active)
GCCCACGUAUUUGUCUGCUTT against Sprn	-2.58 (active)
GCGAUAUGCCCUAACUGGATT against Mmp24	0.967
GGCGCAAAUACUUCUUCAUTT against Nrg1	0.533
GGCGACAGCUAAGUGUUGGTT against Gprc5a	-0.0528
GCAAUAAUGGCAAUUACGGTT against Slc35f4	1.13
GGAUGAAGGCCAUUCAAACTT against Hnrnpd	2.04 (active)
GGAGAGAACUGAUGAAUCCTT against Sdhaf2	-0.26
GCCAGCCUAAAAAAGAUACTT against Eef1g	0.254
GGUUAAAUCGAUUUUGCAUTT against Acbd5	-0.185
GGAAGAAGUUGGAGAUGUUTT against Hsd17b11	-0.629
GCCAUUGCUUUAUAAGGUUTT against Olfr901	-1.24

Sequence	z-score
GGGCGUGAAUUCAGAGAUUTT against Pcdhgb5	-0.00376
CCUACAAGAACGAAGAUUUTT against Pla2g4d	-1.67
GCUAUUUUCGUCACUUUCUTT against Tssk1	0.494
GCUUUGAGCAGCUAGGUUATT against Tpcn2	3.78 (active)
GGAAAUACAGAACACAAGCTT against Plekhm3	2.04 (active)
GGAGAAGGAUGAAGACGGATT against Map1lc3a	0.397
CCUUAGCUGUCCUUGUGGUTT against Defb28	-1.36
GGGAAAAGAGAGUGGUGUATT against Rab27a	-0.26
GGAAAAAUUGAAGUUGAUCTT against Iqcj	-1.35
GCUUACUUCCAAGGUCUACTT against Ptch2	0.905
GGAAACCAUCUUUGAACUUTT against Specc1l	0.54
CCCACCACUAUUUAUAUGATT against Dlg2	-0.17
GGUUUGCAUAUCUCACCCUTT against Sirt6	-2.38 (active)
GGCUACGUGAAGGAACAGUTT against Rps10	0.397
GGAAGACAAUAAGAAGUGGTT against Niban2	-0.576
GCUCAUUAACGAGAAAGUGTT against Atxn7l2	-0.991
GGAAUUCAGCUUUGUGCAATT against Asl	0.764
GCUCAGUGGACAUGCUCUATT against Hpse	-0.502
GGUUGAAAAGUAUCAAAGATT against Pus7l	-0.359
